Results: PubChem BioAssay (NCI)
This is part of a sample that, as a whole, favours compounds with a hit. Of some 83,000 tested, about 20% had one in any assay.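 Each cell line was grown in a 96-well plate and treated with one concentration of compound for 48 hours. Values below 10 were considered active.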 Values without a mark were called inactive. Activity calls are given as the source filed them.

Test system: MDA-MB-435 melanoma
Test: NCI-60 one-dose screen, 48 h (100 = growth as untreated, 0 = no growth, -100 = all killed)
Conditions: 10 µM unless noted
Protocol: Growth inhibition of the MDA-MB-435 human Melanoma tumor cell line is measured as a screen for anti-cancer activity. Cells are grown in 96 well plates and exposed to the test compound for 48 hours. Compounds are tested at a single concentration, which is 10^-5 M for most compounds. The reported endpoint is percent growth (GI% or GIPRCNT), where numbers from 0 - 100% represent growth inhibition, and numbers from -100% - 0 represent cell death. For example, a value of 40 represents 60% growth inhibition. A value of 0 means no net growth occurred over the course of the experiment. A value of -40 indicates 40% of cells at the beginning of the experiment died by the end of the experiment. A value of -100 means all cells are dead at the end of the experiment.
NCI-60 Human Tumor Cell Lines Screen was performed using the standard one-dose NCI protocol, which is described in more detail at https://dtp.cancer.gov/discovery_development/nci-60/default.htm.
Compounds with GIPRCNT values below 10 were considered active. Activity score was based on GIPRCNT using the following formula: […]
Score is 0 for GIPRCNT values of 100 or above, 50 for GIPRCNT values of 0, and 100 for GIPRCNT values of -100.

Compound	growth
Cc1ccc(S(=O)(=O)N/N=C\c2cc(Cl)ccc2O)cc1	82%
O=c1c2c3c(sc2n2c(-c4cn(-c5ccccc5)nc4-c4ccc(Cl)cc4)nnc2n1Cc1ccccc1)CCCC3	103%
CCCCCCCCCCCCCCCCCCOc1ccc(CC(=O)OCC[N+]2(C)CCCC2)cc1	100%
Cc1cc(NCc2cc(Nc3ccnc4cc(Cl)ccc34)ccc2F)nc(Cl)n1	37%
O=C(c1ccccc1)c1c(/C=C/c2ccc(Cl)cc2)nc2ccccc2c1/C=C/c1cccs1	99.1%
Cc1cc(O)c(C2=NN(c3ccc(S(N)(=O)=O)cc3)C(c3ccccc3Cl)C2)cc1Cl (stereo not given)	8.16% (active)
CCC1(C2CCCC2)NC(=O)NC1=O (stereo not given)	102%
CCc1c2c(nc3ccc(OC(=O)OCc4ccc(B5OC(C)(C)C(C)(C)O5)cc4)cc13)-c1cc3c(c(=O)n1C2)COC(=O)[C@]3(O)CC	-28.3% (active)
NC(=S)Nc1cccc(O)c1	98.6%
COc1c(CCC[P+](c2ccccc2)(c2ccccc2)c2ccccc2)cc2c(c1OC)OCO2	2.57% (active)
O=C(NCCc1ccc(O)c(O)c1)C12CC3CC(CC(C3)C1)C2	107%
CC/C=C\CCC/C=C1/C(=O)C=C[C@@H]1C/C=C\CCCC(=O)O	5.08% (active)
c1ccc2cc3nc4cc5ccccc5cc4nc3cc2c1	119%
CC(C)CCC[C@@H](C)[C@H]1CC[C@H]2[C@@H](Nc3ccc(O)cc3)CCC[C@]12C	100%
CC(CCc1ccc(Cl)c(Cl)c1)NCc1ccc(C(C)(C)C)cc1 (stereo not given)	93.1%
N#Cc1c(-c2ccccc2)cc(-c2ccc(Nc3nc(Nc4ccc(F)cc4)nc(Nc4ccc(F)cc4)n3)cc2)nc1N	105%
Cc1cccc(NC(=O)N/C(N)=N/c2nc(C)c(C)s2)c1	-28.5% (active)
C#Cc1cccc(NC(=O)c2ccc(NC(=O)CCl)cc2)c1	-4.26% [8.25 µM] (active)
Cc1cc[c-]cc1.Fc1c[c-]c(-c2ccccn2)c(F)c1.[Pt+2].c1ccc(P(C[PH+](c2ccccc2)c2ccccc2)c2ccccc2)cc1	8.28% (active)
O=C(CCCCCCSc1nc(-c2ccccc2)cc(-c2ccc(Cl)cc2)n1)NO	19.4%

Compound	growth
COc1cccc(-c2nn(-c3ccccc3)cc2-c2ccnc(NCCCNC(=O)Nc3ccc(Cl)c(Cl)c3)c2)c1	-36.3% (active)
COc1ccc(-c2nc(SCCC(C)C)nc(N/N=C\c3ccccc3O)c2C#N)cc1	87.8%
Cn1c(-c2c(N)n(Cc3cccnc3)c3nc(C#N)c(C#N)nc23)nc2ccccc21	89.3%
Cc1cc(=O)oc2c1ccc1oc(C#N)c(C)c12	95.5%
CC(C)C(=O)Nc1n[nH]c2cc(-c3cccc(NS(=O)(=O)C4CC4)c3)ccc12	12.9%
COc1cc2c(cc1-c1c(C)noc1C)ncc1nc(C3CCCCC3)n(C3CCC(OC(F)F)CC3)c12 (stereo not given)	41.6%
Cc1ccc(Nc2ccc(Nc3ccc(C)cc3)c3c2C(=O)c2cccc(O)c2C3=O)cc1	104%
COc1cc(/C=N/Nc2ncc(-c3cc4cc5c(cc4o3)OCO5)s2)cc(OC)c1OC	18.9%
CCCCCCCCCCCC(c1ccccc1)[N+](C)(C)C (stereo not given)	8.21% (active)
C[C@@H]1N=C(c2ccc3ccccc3n2)Nc2nc3ccccn3c2C1=O	104%
O=C(O)CN1C(=O)CCC1=O	102%
O=c1[nH]nc(-c2ccccc2)c2c(-c3ccccc3)onc12	16.7%
O=C1Nc2ccccc2/C1=C/c1cn(C(=O)c2c(Cl)cccc2Cl)c2ccccc12	85.7%
COc1cc2ncn3c(=O)c4c5c(sc4nc3c2cc1OC)CCCC5	92.5%
C=C1C(=O)O[C@H]2[C@H]1CC/C(COC(=O)C(=O)c1c[nH]c3ccc(OC)cc13)=C\CC[C@@]1(C)O[C@@H]21	-85.3% (active)
O=C(Nc1ccc(Nc2ccncc2)cc1)c1ccc(C(=O)Nc2ccc(Nc3ccncc3)cc2)cc1	48.8%
CCOC(=O)/C=C/c1cc2cc(-c3csc4ccccc34)ccc2[nH]1	-10.4% (active)
N#CC1=C(c2ccc(Br)cc2)NC(SCC(=O)c2ccc(Br)cc2)NC1=O (stereo not given)	103%
Cn1c(=O)c2c(nc(Cl)n2CCl)n(C)c1=O	43.5%
CN(C)CCC=C1c2ccccc2C(C)(C)c2ccccc21	66.9%
